Rows were chosen to be rich in hits. Some 8.9% of all compounds tested hit in one or more screens of this group.
KB-V1 MDR tox: KB-V1 MDR subline cytotoxicity; KB-V1 MDR cells viability, CellTiter-Glo, 72 h; Potency, µM (titrated, usually from 46.1 µM), actives largely listed as cytotoxic; 3.4% of 400,000 active; AID 1347076; note: potency is the fitted concentration of half-maximal effect; % is set by controls: 0 for no effect and ±100 for the full control effect; nearly all actives have a fitted effect of over 60% in size
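KB-V1 MDR subline cells in DMEM (phenol-red free, 10% FBS) exposed to compounds in qHTS concentration series for 72 h at 37 degrees C. Viability read by CellTiter-Glo luminescence; concentration-effect curves fitted after normalization and correction.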
MCF10A rereplic: DNA re-replication induction in MCF 10a cells. MCF 10A DNA re-replication, Hoechst nuclear intensity, 48 h. Potency, µM (top dose mostly 46.1 µM), without a hit: at the top dose activity, positive = re-replication, most hits filed as activators. 2.9% of 350,000 active; note: potency is the fitted concentration of half-maximal effect; % of control where 0% means no effect; nearly all actives have a fitted effect of over 50% in size
D3 antag: antagonists of human D3 dopamine receptor; D3R cells, DiscoveRx beta-arrestin luminescence, antagonist mode; stronger effect = lower value; max response, negative = inhibition, %; 2.5% of 360,000 active; AID 652054; in the data active = max response below about -50%; inconclusive = no clear call, values can overlap the other calls; note: % is set by controls: 0 for no effect and ±100 for the full control effect
Target sequence (P35462 whole entry, looked up): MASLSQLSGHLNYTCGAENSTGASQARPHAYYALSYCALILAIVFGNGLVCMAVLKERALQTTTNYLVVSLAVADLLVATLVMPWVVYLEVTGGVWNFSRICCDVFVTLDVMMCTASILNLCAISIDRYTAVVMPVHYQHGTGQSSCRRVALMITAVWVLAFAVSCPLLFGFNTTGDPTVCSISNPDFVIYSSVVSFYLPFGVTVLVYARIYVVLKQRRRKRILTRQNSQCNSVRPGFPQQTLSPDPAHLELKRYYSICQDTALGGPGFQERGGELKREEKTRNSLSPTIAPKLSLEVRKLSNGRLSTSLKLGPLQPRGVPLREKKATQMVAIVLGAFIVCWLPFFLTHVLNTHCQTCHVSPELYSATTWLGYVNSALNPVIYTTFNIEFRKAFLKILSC
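Cells expressing the human receptor were seeded at 1500 cells/well, incubated overnight at 37 degrees C in 5% CO2, then exposed to library compounds with dopamine controls for 90 minutes at 37 degrees C before luminescent detection.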
KB-3-1 tox: kills parental KB-3-1 adenocarcinoma cells | KB-3-1 viability, CellTiter-Glo ATP luminescence, 72 h | AID 1347075 | Potency, µM (top dose mostly 46.1 µM), hits mostly cytotoxic | 1.4% of 400,000 active; note: potency is the fitted concentration of half-maximal effect; % is set by controls: 0 for no effect and ±100 for the full control effect; nearly all actives have a fitted effect of over 60% in size
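KB-3-1 parental drug-naive adenocarcinoma cells in DMEM/10% FBS, incubated 72 h at 37 C with pin-transferred compounds across a concentration series. Viability by CellTiter-Glo luminescence; concentration-response curves fitted after normalization.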
DRD3 agonist: activates the human D3 dopamine receptor | P35462 | D3R DiscoveRx beta-arrestin cells, luminescence, 90 min | max activation, % | 0.58% of 410,000 active | AID 652048; in the data active = max activation above about 30%; note: 0% is about no effect
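Agonist-mode cell screen: cells plated at 1500/well and incubated overnight at 37 °C, then exposed to library compounds for 90 min at 37 °C. Detection reagent was added for 30–60 min at room temperature, and luminescence was read.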
SW480 rerep: induces DNA re-replication in SW480 colon adenocarcinoma cells; SW480 DNA re-replication, Hoechst DNA content imaging, 48 h; Potency, µM (series often up to 46.1 µM), for the others: top-dose re-replication activation, actives largely listed as activators; 1.8% of 340,000 active; note: potency is the fitted concentration of half-maximal effect; % of control where 0% means no effect; nearly all actives have a fitted effect of over 55% in size
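Image-based DNA-content assay: after two days of treatment, nuclei were labelled with the DNA dye Hoechst and imaged, and hits were compounds raising the count of nuclei showing high fluorescence intensity.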
The depositor's hits bear a star. Unless noted, calls come from the whole dose curve; as a rule, active = well fitted curve in the direction sought with a large enough effect; inconclusive = small, poorly fitted or top-dose-only effect, or another doubt; inactive = no such curve, though single readings can be large; an effect the other way counts as inactive or inconclusive.

O=C(CSc1nc2ccc(Cl)cc2[nH]1)NCc1ccco1 was read as KB-V1 MDR tox inconclusive, MCF10A rereplic inconclusive, D3 antag -14, KB-3-1 tox inactive, DRD3 agonist -4 and SW480 rerep -2%.
Screening CCCCN(C(=O)c1ccc(NC2CC2)c([N+](=O)[O-])c1)c1c(N)n(CC(C)C)c(=O)[nH]c1=O returned KB-V1 MDR tox inactive, MCF10A rereplic 17%, D3 antag -10, KB-3-1 tox inactive, DRD3 agonist 5 and SW480 rerep -19%.
Screening c1ccc(N2CCN(Cc3nc4ccccc4[nH]3)CC2)nc1 returned KB-V1 MDR tox inactive, MCF10A rereplic 1%, D3 antag 3, KB-3-1 tox inactive, DRD3 agonist 0 and SW480 rerep -5%.
`COc1ccc(CCCNC(=O)C2Cc3c(-c4ccc(NC(C)=O)cc4)ccnc3O2)cc1` (centres undefined) gave KB-V1 MDR tox inactive, D3 antag -6, KB-3-1 tox inconclusive and DRD3 agonist -7.
Screening O=C(c1ccc([N+](=O)[O-])s1)N1CCc2ccccc21 returned KB-V1 MDR tox inactive, MCF10A rereplic 0%, D3 antag 0, KB-3-1 tox inactive, DRD3 agonist -1 and SW480 rerep -13%.
`NC(=O)c1ccccc1OCC(=O)NS(=O)(=O)c1ccccc1` gave KB-V1 MDR tox inactive, MCF10A rereplic -2%, D3 antag -65*, KB-3-1 tox inactive, DRD3 agonist -2 and SW480 rerep 22%.
For O=C(CSc1ccc2ccccc2c1)NC1CCCc2ccccc21 (centres undefined) the results were KB-V1 MDR tox 15µM*, MCF10A rereplic 9%, D3 antag -9, KB-3-1 tox inactive, DRD3 agonist 0 and SW480 rerep 5%.
`COCC(=O)N/N=C\c1ccc(OC/C=C/c2ccccc2)c(OC)c1` gave KB-V1 MDR tox 12µM*, MCF10A rereplic inconclusive, D3 antag -19, KB-3-1 tox inactive, DRD3 agonist -7 and SW480 rerep inconclusive.
COc1ccc(CCNC(=O)Cc2c(C)c3c(cc(C)c4c(C)c(C)oc43)oc2=O)cc1 was read as DRD3 agonist -8.
`COCCn1c(N)c(C(=O)NCC2CCCO2)c2nc3ccccc3nc21` (centres undefined) gave KB-V1 MDR tox inconclusive, MCF10A rereplic inconclusive, D3 antag 9, KB-3-1 tox inactive, DRD3 agonist 4 and SW480 rerep 10µM*.
Screening CC(C)Sc1nc(N2CCOCC2)c2c3c(sc2n1)COC(C)(C)C3 returned KB-V1 MDR tox inconclusive, MCF10A rereplic inconclusive, D3 antag 17, KB-3-1 tox inactive, DRD3 agonist 3 and SW480 rerep 13%.
`Cc1ccc(OCCNC(=O)C(=O)NCc2ccco2)cc1` gave KB-V1 MDR tox inconclusive, MCF10A rereplic 1.6µM*, D3 antag -3, KB-3-1 tox inconclusive, DRD3 agonist 3 and SW480 rerep 10µM*.
For CCc1ccc(-c2nc3c(c(SCc4ccc(F)cc4)n2)Cc2c(CO)cnc(C)c2O3)cc1 the results were KB-V1 MDR tox inactive, KB-3-1 tox inactive and DRD3 agonist 9.
`CC(C)(C)OC(=O)C[C@@H]1C/C=C\C[C@@H](CC(=O)N(CCO)Cc2ccccc2)C(=O)N2CCC[C@@H]2COC1=O` gave KB-V1 MDR tox inactive, MCF10A rereplic -11%, D3 antag 7, KB-3-1 tox inactive, DRD3 agonist 35* and SW480 rerep -3%.
For CCOc1c(O)ccc(/C=C2\SC(=S)NC2=O)c1[N+](=O)[O-] the results were KB-V1 MDR tox inactive, MCF10A rereplic 26µM*, D3 antag -15, KB-3-1 tox inactive, DRD3 agonist -1 and SW480 rerep 26%.
Screening CCCCCCCC[n+]1c(C)n(-c2ccccc2)c2ccc(NC(C)=O)cc21 returned KB-V1 MDR tox inactive, MCF10A rereplic 28%, D3 antag 13, KB-3-1 tox 4.6µM*, DRD3 agonist 4 and SW480 rerep 9%.
